Results on 13 compounds are retold here after the supplement of paper PMC3414501.

Each structure is given as a SMILES string. Structures can show the parent of a compound that is named as a salt.
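Further: active if sensitivity score above 5.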

This experiment deals with S. cerevisiae NKY1551 his4x/his4B, sporulating. The experiment in a line: HIS4 meiotic recombination assay sensitivity score (z-score vs DMSO controls); higher = stronger inhibition of sporulation/recombination, active = hit call of the paper.
`C[C@@H](c1ncncc1F)[C@](O)(Cn1cncn1)c1ccc(F)cc1F` [Voriconazole] (stock concentration (mM, diluted 1:100): 9.9): the “HIS4 meiotic recombination assay sensitivity score” value was 0.14 (inactive). The figure for `O=C1c2cccc3c2[C@H](CCC3)CN1[C@@H]1CN2CCC1CC2` [Palonosetron hydrochloride] (stock concentration (mM, diluted 1:100): 10) is 5.73 (active).

Regarding `COCCCOc1ccnc(C[S+]([O-])c2nc3ccccc3[nH]2)c1C` (stereo not drawn) [Rabeprazole] (stock concentration (mM, diluted 1:100): 10.6), the “HIS4 meiotic recombination assay sensitivity score” value was 3.07 (inactive). In the case of `NC(N)=NC(=O)c1nc(Cl)c(N)nc1N` (stock concentration (mM, diluted 1:100): 8.2), the “HIS4 meiotic recombination assay sensitivity score” value is 2.44 (inactive). The figure for `COc1ccc2c(c1)c(CC(=O)O)c(C)n2C(=O)c1ccc(Cl)cc1` [Indomethacin] (stock concentration (mM, diluted 1:100): 10.5) is 0.4 (inactive); for `O=C(CCCN1CC=C(n2c(=O)[nH]c3ccccc32)CC1)c1ccc(F)cc1` [Droperidol] (stock concentration (mM, diluted 1:100): 10) it is -0.15 (inactive). The figure for `C[C@H]1C[C@H]2[C@@H]3CCC4=CC(=O)C=C[C@]4(C)[C@@]3(Cl)[C@@H](O)C[C@]2(C)[C@@]1(O)C(=O)CO` [Beclomethasone] (stock concentration (mM, diluted 1:100): 10) is -3.46 (inactive). The figure for `CC(C)c1ccc2oc3nc(N)c(C(=O)O)cc3c(=O)c2c1` [Amlexanox] (stock concentration (mM, diluted 1:100): 10) is 0.07 (inactive); for `c1cnc(N2CCN(Cc3ccc4c(c3)OCO4)CC2)nc1` [Piribedil] (stock concentration (mM, diluted 1:100): 9.7) it is -0.82 (inactive); for `C[C@]12CCC(=O)C=C1CC[C@@H]1[C@@H]2CC[C@@]2(C)[C@H]1CC[C@]2(O)C(=O)CO` [Cortodoxone] (stock concentration (mM, diluted 1:100): 10) it is 0.86 (inactive). As to `CC[C@H]1OC(=O)[C@H](C)C(=O)[C@H](C)[C@@H](O[C@@H]2O[C@H](C)C[C@H](N(C)C)[C@H]2O)[C@](C)(OC)C[C@@H](C)C(=O)[C@H](C)[C@H]2N(CCCCn3cnc(-c4cccnc4)c3)C(=O)O[C@]12C` [Telithromycin] (stock concentration (mM, diluted 1:100): 10), the “HIS4 meiotic recombination assay sensitivity score” value was 0.14 (inactive). As to `CC(=O)OCC(=O)NCCCOc1cccc(CN2CCCCC2)c1` [Roxatidine acetate hydrochloride] (stock concentration (mM, diluted 1:100): 9.1), the “HIS4 meiotic recombination assay sensitivity score” value is -1.59 (inactive).

Consider `CCN1CC(CCN2CCOCC2)C(c2ccccc2)(c2ccccc2)C1=O` (stereo not drawn) [Doxapram hydrochloride] (stock concentration (mM, diluted 1:100): 10.4), for which the “HIS4 meiotic recombination assay sensitivity score” value was 1.8 (inactive).
